GC-B act = GC-B (human) receptor activation. HEK293-GC-B cells, CNP EC30, cGMP TR-FRET; 0% at EC30 CNP, 100% saturating CNP. activation, % at 10 µM. 370,000 compounds, 0.11% hits;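 active = activation at 10 µM reaching about 35% in either raw or pattern-adjusted values, limit read from the data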
Myeloid diff MLP = myeloid differentiation induction. 360,000 compounds, 1% hits. calls only at 10 µM. AID 624256. ER-HoxA9 myeloid progenitors, lysozyme-GFP differentiation, flow cytometry;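 active = normalized GFP-positive differentiation at or above the plate's own cutoff, the solvent-only control mean plus 3 SD; inconclusive = no clear call, values can overlap the other calls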;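 note: cells exposed to compound for four days before flow analysis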
Granule exo inh = blocks lytic granule exocytosis; 360,000 compounds, 0.66% hits; TALL-104 LAMP-1 surface exposure, flow cytometry; cells stimulated with thapsigargin and PMA; AID 651702; inhibition, % at 10 µM;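 active = inhibition above about 55%, limit read from the data; inconclusive = no clear call, values can overlap the other calls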
NPR1 activator = GC-A (human) enzyme activation; AID 1671463; 370,000 compounds, 0.14% hits; activation, % at 10 µM; HEK293 GC-A cells, cGMP TR-FRET, EC30 ANP; 0% at EC30 ANP, 100% saturating ANP; in the data active = activation above about 40%
Myeloid diff CP1 = promotes myeloid progenitor differentiation; calls only; shares compounds with Myeloid diff MLP; ER-HoxA9 myeloid progenitors, GFP/Mac1 double-positive flow; 2,300 compounds, 2% hits;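 active = share of green or green-and-red cells above 9 and 9% in run 1 or 4 and 3% in run 2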
GFP autofluor = counter-screen for myeloid differentiation promoters: compound fluorescence | 2,300 compounds, 7.4% hits | ER-HoxA9 myeloid progenitors, no estrogen, GFP autofluorescence flow cytometry; vehicle wells 0%, positive control 100% | fluorescence response, % (no concentration beside the values) | shares compounds with Myeloid diff MLP;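 active = over 5% cells positive for green fluorescent reporter, or over 2% positive for both it and APC stain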
Of the large screens only hits and unclear results are named; the others gave an inactive call (follow-up assays come after a bar, where shown). An excerpt weighted towards active compounds, which were near 1.8% of everything screened.

OCC[C@H]1NCc2cc(CO)cc(-c3ccccc3)c21	none | Myeloid diff CP1 inactive | GFP autofluor inactive
CCCCn1c(=O)[nH]c(=O)c2c1ncn2Cc1ccco1	none
CC(C)CC(NC(N)=O)C(=O)Nc1ccc(Oc2ccccc2)cc1 (stereo not given)	none | Myeloid diff CP1 inactive | GFP autofluor inactive
C[C@@H]1CN(c2ccc(N3CCNC[C@@H]3C)cc2C#N)C[C@H](C)O1	none (no result: Myeloid diff MLP, Granule exo inh)
Cc1ccc(/C=C2/NC(=O)N(Cc3ccccc3)C2=O)s1	none
C=CCSc1ncnc2c1oc1nc3c(cc12)COC(C)(C)C3	none
CC(CCc1ccco1)NC(=O)Cn1nc(Cc2ccncc2)c2ccccc2c1=O (stereo not given)	none | Myeloid diff CP1 inactive | GFP autofluor inactive
Cc1ccc([C@H]2C[C@@H](O)[C@H](n3cc(-c4ccc(F)cc4)nn3)CN2C(=O)C2CCCCC2)cc1	none
C[C@@H]1CN([C@@H](C)CO)C(=O)c2c(c3ccccc3n2C)-c2ccccc2CO[C@H]1CN(C)S(=O)(=O)c1ccc(C#N)cc1	none
Cc1cccn2c(=O)c(/C=C3\SC(=S)NC3=O)c(NCCCN3CCOCC3)nc12	Myeloid diff MLP active | Myeloid diff CP1 inactive | GFP autofluor inactive
O=C(OCc1ccccc1)N1CCC2CC1c1ccc(N3CCN(Cc4ccccc4)CC3)cc12 (stereo not given)	none (no result: Myeloid diff MLP, Granule exo inh)
Cc1ccc(NC2=NCCCCC2)cc1C	Myeloid diff MLP active | Myeloid diff CP1 inactive | GFP autofluor inactive
Cc1ccc(N/C(N)=N/c2nc3c(c(=O)[nH]2)CCCC3)c(C)c1	Myeloid diff MLP active | Myeloid diff CP1 inactive | GFP autofluor inactive
CCOC(=O)C1=C(CN2c3ccccc3CC2C)NC(=O)NC1c1ccccc1 (stereo not given)	Myeloid diff MLP active | Myeloid diff CP1 inactive | GFP autofluor inactive
CC(C)(C)C(=O)Nc1cc(NC(=O)C(C)(C)C)cc(C(=O)NNC(=O)c2ccncc2)c1	Myeloid diff MLP active | Myeloid diff CP1 inactive | GFP autofluor inactive
CC(C)(C)OC(=O)N1CCC(Cc2cc(-c3ccccc3)no2)(C(=O)O)CC1	none
COc1ccccc1-c1ccc(SCc2ccc(F)cc2)nn1	Myeloid diff MLP active | Myeloid diff CP1 inactive | GFP autofluor inactive
CC(C)CSc1ncnc2c1oc1nc3c(cc12)COC(C)(C)C3	none | Myeloid diff CP1 inactive | GFP autofluor inactive
N#Cc1cc(C#N)c(N2CCN(c3ccccn3)CC2)nc1N	Myeloid diff MLP active | Myeloid diff CP1 inactive | GFP autofluor inactive
O=C(CN(Cc1ccccc1)S(=O)(=O)c1ccc(F)cc1)NCCC1=CCCCC1	none
COc1cc(CCC(=O)Nc2ccc(S(=O)(=O)NC3=NCCCCC3)cc2)cc(OC)c1OC	none | Myeloid diff CP1 inactive | GFP autofluor inactive
CCOC(=O)[C@]12CCCC=C1N(Cc1ccc(OC)cc1)C(=O)[C@@H]2CC(=O)N1CCN(C(=O)C2CC2)CC1	none (no result: Myeloid diff MLP, Granule exo inh)
COc1cccc(S(=O)(=O)N(C)C[C@H]2Oc3cc(Br)ccc3S(=O)(=O)N([C@@H](C)CO)C[C@H]2C)c1	none
C=CCn1cnnc1SCC(=O)N(C1CCCCC1)C1CCS(=O)(=O)C1 (stereo not given)	none | Myeloid diff CP1 inactive | GFP autofluor inactive
CCOC(=O)Cn1cc(CN2CCS(=O)(=O)N(Cc3ccc(F)cc3)C(C(=O)OC)C2)nn1 (stereo not given)	none (no result: Myeloid diff MLP, Granule exo inh)
CC1CCCCN1C(=O)c1ccc(C(=O)N2CCCCC2C)cc1 (stereo not given)	none | Myeloid diff CP1 inactive | GFP autofluor inactive
COc1ccc(N(C(=O)c2snc(C(N)=O)c2N)C(C(=O)NCc2ccc(F)cc2)c2ccc(C)o2)c(OC)c1 (stereo not given)	none
COc1ccc(Cc2nc3ccc(C(=O)NC(C)C)cc3o2)cc1	none | Myeloid diff CP1 inactive | GFP autofluor inactive
COC(=O)C1CN(Cc2ccc(OC)cc2)CCS(=O)(=O)N1Cc1cn(Cc2ccc(Cl)cc2)nn1 (stereo not given)	none (no result: Myeloid diff MLP, Granule exo inh)
Cc1ccc(CN2CCSc3ccc(C(=O)NC4CCN(Cc5ccccc5)CC4)cc32)cc1	none
COC(=O)C1CN(Cc2cn(CCOC(C)=O)nn2)CCS(=O)(=O)N1Cc1ccc(F)cc1 (stereo not given)	none (no result: Myeloid diff MLP, Granule exo inh)
O=C1NC[C@H](CC2CCCCC2)N(CCc2cc(C(F)(F)F)cc(C(F)(F)F)c2)C1=O	none
CCCCNC(=O)c1onc(CSc2ccc(F)cc2)c1C(=O)O	Myeloid diff MLP active | Myeloid diff CP1 inactive | GFP autofluor inactive
Cc1cc(NC2CCCC2)n2ncc(-c3ccccc3)c2n1	none
